Structures can show the parent of a compound that is named as a salt.
test system: OCI-AML2; test: cell viability relative to vehicle control; higher = less cytotoxic; conditions: 10 µM; SRSF2 genotype: P95H/wt
Method in brief: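 CRISPR-edited SRSF2 P95 mutant and isogenic wild-type clones of four leukaemia lines were screened against Selleck bioactive, kinase and epigenetic probe libraries, with identity-inconsistent compounds removed. Compounds were acoustically dispensed into 384-well plates at a single 10 µM dose, with 2000 cells in 50 µL medium per well. After 48 h, supernatant was removed and CellTiter-Glo luminescence was read. Viability was expressed as percent of the on-plate DMSO vehicle control, analysed in Genedata Screener.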

`Cc1ccc2nc(NC(=O)CSc3nc4c(c(=O)n3-c3ccccc3)SCC4)sc2c1` was tested. Which cell viability did it give?
Its cell viability is 94.2%.

For `COC(=O)C1=C(C)NC(C)=C(C(=O)OCCN(C)Cc2ccccc2)C1c1cccc([N+](=O)[O-])c1` (stereo not given) [Nicardipine HCl], which cell viability is on record?
The cell viability was 85.8%.

Which cell viability does the source give for `O=C(O)c1cccnc1Nc1cccc(C(F)(F)F)c1` [Niflumic acid] here?
The cell viability was 101%.

For `Cc1cc(Nc2cc(N3CCN(C)CC3)nc(/C=C/c3ccccc3)n2)n[nH]1` [ENMD-2076 L-(+)-Tartaric acid], which cell viability is on record?
Its cell viability is 7.71%.

For `CC(C)[C@H]1CC[C@H](C(=O)N[C@H](Cc2ccccc2)C(=O)O)CC1` [Nateglinide (Starlix)], which cell viability is on record?
Its cell viability is 105%.

For `O=C1C[C@@H](c2ccc(O)cc2)Oc2cc(O)cc(O)c21` [Naringenin], which cell viability is on record?
The cell viability was 96.5%.

For `C=CC(=O)N1CCC[C@@H](n2nc(-c3ccc(Oc4ccccc4)cc3)c3c(N)ncnc32)C1`, which cell viability is on record?
Its cell viability is 44.3%.

With `CC(=O)OC(CC(C)C1=C2CC(O)C3C4(C)CCC(=O)C(C)(C)C4CCC3(C)C2(C)CC1)C1OC1(C)C` (stereo not given) [Alisol B Acetate] as the compound, how does the cell viability read?
The cell viability was 64.1%.

Which cell viability does the source give for `CC(=O)Nc1cccc2c1c(Sc1ccc(Cl)cc1)c(C)n2CC(=O)O` here?
The cell viability was 101%.

How did the cell viability turn out when `Cc1cc(NS(=O)(=O)c2ccc(N)cc2)no1` [Sulfamethoxazole sodium] was run?
Its cell viability is 93.1%.

Which cell viability does the source give for `C[C@@H]1O[C@@H](O[C@H]2[C@H](Oc3cc(O)c4c(c3)O[C@H](c3ccc(O)cc3)CC4=O)O[C@H](CO)[C@@H](O)[C@@H]2O)[C@H](O)[C@H](O)[C@H]1O` [Naringin (Naringoside)] here?
The cell viability was 112%.

For `C[C@]12CC[C@H](O)CC1=CC[C@@H]1[C@@H]2CC[C@]2(C)C(n3cnc4ccccc43)=CC[C@@H]12` [Galeterone (TOK-001)], which cell viability is on record?
Its cell viability is 80.3%.

For `COc1cc(C(=O)N(CCCc2ccccc2)Cc2ccc(CC(=O)O)cc2)cc(OC)c1C`, which cell viability is on record?
Its cell viability is 101%.

For `Oc1ccc(OC2CCCCO2)cc1` (stereo not given) [Deoxyarbutin], which cell viability is on record?
Its cell viability is 87.4%.

With `NS(=O)(=O)c1ccccc1` [Benzenesulfonamide] as the compound, how does the cell viability read?
Its cell viability is 107%.

How did the cell viability turn out when `COc1ccc([C@@H]2CC(=O)c3c(O)cc(O[C@@H]4O[C@H](CO)[C@@H](O)[C@H](O)[C@H]4O[C@@H]4O[C@@H](C)[C@H](O)[C@@H](O)[C@H]4O)cc3O2)cc1` [Poncirin] was run?
The cell viability was 95.1%.

How did the cell viability turn out when `CC(=O)Oc1cc(C(F)(F)F)ccc1C(=O)O` [Triflusal] was run?
The cell viability was 92.2%.

For `OC1OC[C@@H](O)[C@@H](O)[C@@H]1O` (stereo partly drawn) [D(-)-Arabinose], which cell viability is on record?
Its cell viability is 116%.

For `CC[C@@H]([C@H](C)O)n1ncn(-c2ccc(N3CCN(c4ccc(OC[C@@H]5CO[C@@](Cn6cncn6)(c6ccc(F)cc6F)C5)cc4)CC3)cc2)c1=O` [Posaconazole], which cell viability is on record?
The cell viability was 18.1%.

How did the cell viability turn out when `Nc1nc(-c2nn(Cc3ccccc3F)c3ncccc23)ncc1C1CC1` was run?
Its cell viability is 83.9%.

How did the cell viability turn out when `COc1cc2c(cc1OC)[C@@H](Cc1ccc(O)c(Oc3cc4c(cc3OC)CCN(C)[C@@H]4Cc3ccc(O)cc3)c1)N(C)CC2` [Liensinine] was run?
Its cell viability is 63.2%.

`NC(=O)c1cnccn1` [Pyrazinamide (Pyrazinoic acid amide)] was tested. Which cell viability did it give?
Its cell viability is 95.6%.

With `CC(C)(C)NS(=O)(=O)c1cncc(-c2cc(F)c3nc(N)nn3c2)c1` as the compound, how does the cell viability read?
Its cell viability is 81.1%.

With `CC(=O)O[C@@H]1C[C@@]23C[C@@]24CC[C@H](O[C@@H]2OC[C@@H](O)[C@H](O)[C@H]2O)C(C)(C)[C@@H]4CC=C3[C@]2(C)C[C@@H]3OC4(C[C@@H](C)[C@@H]3[C@@]12C)OC(O)C1(C)OC41` (stereo not given in full) [Cimicifugoside] as the compound, how does the cell viability read?
Its cell viability is 99%.

`O=C(O)c1ccc(CN2CCC(CN[C@@H]3C[C@H]3c3ccccc3)CC2)cc1` was tested. Which cell viability did it give?
The cell viability was 78.3%.

`CN1C(N)=N[C@](C)(c2cc(NC(=O)c3ccc(F)cn3)ccc2F)CS1(=O)=O` [Verubecestat (MK-8931)] was tested. Which cell viability did it give?
Its cell viability is 99.9%.

Which cell viability does the source give for `O=C[C@H](O)[C@@H](O)[C@H](O)CO` [Xylose] here?
Its cell viability is 103%.

For `COc1ccc(CCNCC(O)COc2cccc(C)c2)cc1OC` (stereo not given) [Bevantolol hydrochloride], which cell viability is on record?
The cell viability was 81.8%.

For `C/C=C1\[C@H]2C=C(C)C[C@]1(N)c1ccc(=O)[nH]c1C2` [(-)-Huperzine A (HupA)], which cell viability is on record?
The cell viability was 109%.

`COC(=O)CCC(C)C1CCC2C3C(O)CC4CC(O)CCC4(C)C3CC(O)C12C` (stereo not given) [Methyl Cholate] was tested. Which cell viability did it give?
Its cell viability is 102%.

`Cc1cccc(C)c1NC(=O)c1cc(S(N)(=O)=O)c(Cl)cc1O` [Xipamide] was tested. Which cell viability did it give?
Its cell viability is 97.5%.

With `Cn1nnc2c(C(N)=O)ncn2c1=O` [Temozolomide] as the compound, how does the cell viability read?
The cell viability was 94.9%.

`COc1ccc(Oc2cc(NCCC(F)(F)F)c3ncc(-c4ccc(C(=O)NC5CC5)c(C)c4)n3n2)c(F)c1F` was tested. Which cell viability did it give?
The cell viability was 71.4%.

For `NC(=O)Cc1c[nH]c2ccccc12` [Indole-3-acetamide], which cell viability is on record?
Its cell viability is 107%.

`COc1ccc(CC(=O)O)cc1OC` [Homoveratrumic acid] was tested. Which cell viability did it give?
The cell viability was 88.2%.

`COc1ccc2c(c1O)-c1c(O)c(OC)cc3c1[C@H](C2)[N+](C)(C)CC3` [Magnoflorinechloride] was tested. Which cell viability did it give?
The cell viability was 93.8%.

How did the cell viability turn out when `CC(c1cc2ccccc2s1)N(O)C(N)=O` (stereo not given) [Zileuton] was run?
The cell viability was 92.8%.

With `Cc1c(C(=O)N2CCOc3ccc(-c4ccc(N)nc4)cc3C2)ccc(S(C)(=O)=O)c1F` as the compound, how does the cell viability read?
The cell viability was 70%.

Which cell viability does the source give for `CC(C)(Oc1ccc(Cl)cc1)C(=O)OCCOC(=O)c1cccnc1` [Etofibrate] here?
The cell viability was 83.5%.

How did the cell viability turn out when `COc1cc(-c2oc3cc(O)cc(O)c3c(=O)c2OC2OC(COC3OC(C)C(O)C(O)C3O)C(O)C(O)C2OC2OC(C)C(O)C(O)C2O)ccc1O` (stereo not given) [Typhaneoside] was run?
The cell viability was 110%.

Reference: the supplement of paper PMC10981050
